Records with an inconclusive call do not appear. Calls of active or inactive are those of the source. Unless noted, calls come from the whole dose curve.
Tests used:
[1] = Cell Viability - BJ (AID 421); details: BJ fibroblast viability, qHTS;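 note: potency is the fitted concentration of half-maximal effect; cells exposed to compound for 40 hours at 37 °C before readout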
In short: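 Luminescent ATP signal (CellTiter-Glo, 20 min at room temperature) served as the read-out of viable BJ cells after 40 hours of compound treatment. Responses were scaled between DMSO and 100 uM tamoxifen, and AC50 values were obtained by Hill modeling.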

[2] = Cell Viability - Jurkat (AID 426;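 active = dose-dependent loss of cell ATP signal giving a full or clear fitted curve, ranked by lower potency value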;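 note: potency is the fitted concentration of half-maximal effect; cells exposed to compound for 40 hours at 37 °C before ATP read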); details: qHTS
In short: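 Cytotoxicity was scored as loss of cellular ATP, measured by luciferase-based luminescence, in Jurkat clone E6-1 cells after 40 h compound treatment; tamoxifen and doxorubicin served as positive controls.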

[3] = Cell Viability - Hek293 (AID 427;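 active = compounds whose dose-response curve shows a full or clear partial loss of cell viability, called from curve shape rather than a numeric limit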;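 note: potency is the fitted concentration of half-maximal effect; cells exposed to compound for 40 hours at 37 °C before reading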); details: qHTS
In short: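 Luminescent ATP read-out (CellTiter-Glo, 20 min RT) after 40 hr compound exposure at 37 °C in complete medium. Signal normalized to DMSO (basal) and 100 uM tamoxifen (100% inhibition); concentration-response fitted with the standard Hill equation to give AC50.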

[4] = Cell Viability - HepG2 (AID 433); details: qHTS;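 note: potency is the fitted concentration of half-maximal effect; potency for ATP loss meaning cytotoxicity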
In short: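 Read-out is luciferase-based quantitation of cellular ATP as a measure of viable HepG2 cells after 40 h treatment at 37 °C. Signal decrease is scaled between DMSO-only and 100 uM tamoxifen controls, with AC50 fitted by the Hill equation.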

[5] = Cell Viability - MRC5 (AID 434); details: MRC5 lung fibroblast viability, qHTS;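 note: potency is the fitted concentration of half-maximal effect; cells exposed to compound for 40 hours at 37 °C; potency reflects cytotoxicity seen as loss of intracellular ATP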
In short: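 AC50 values come from Hill-equation fits of intracellular ATP loss, measured by CellTiter-Glo luminescence. Normal lung fibroblasts (MRC5) had 40 hr compound treatment at 37 C, normalized between DMSO and 100 uM tamoxifen.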

[6] = Cell Viability - SK-N-SH (AID 435); details: SK-N-SH neuroblastoma cell viability qHTS;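 note: potency is the fitted concentration of half-maximal effect; compound exposure lasted 40 h at 37 °C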
In short: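 Luminescent ATP signal served as the viability read-out after 40 hours of compound treatment of human neuroblastoma SK-N-SH cells. Concentration-response data, scaled between DMSO and 100 uM tamoxifen, gave AC50 values by standard Hill modeling.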

[7] = molecular target: Mitogen-activated protein kinase 10 (Mus musculus) (UniProt Q61831); assay: JNK3 AlphaScreen Assay (AID 530; active = well fitted curve in either direction with a large enough effect, not every such curve was filed as active;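 note: kinase came from lysate of stimulated human HepG2 cells; signal reports phosphorylation of biotinylated GST-cJun 1-79 at Ser73 with 10 µM ATP; % is set by controls: 0 for no effect and ±100 for the full control effect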); details: JNK3 lysate, c-Jun phosphorylation; series mostly up to 57.1 µM
In short: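 Kinase buffer: 20 mM Tris-HCl pH 7.6, 10 mM MgCl2, 1 mM DTT, 0.1 mM Na3VO4, 0.01% Tween-20; ATP 10 uM. Substrate biotin-GST-cJun(1-79), enzyme from activated HepG2 lysates. Detection by Ser73 phospho-antibody AlphaScreen.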

[8] = Cell Viability - N2a (AID 540; active = well fitted curve in the direction sought with a large enough effect; an effect the other way counts as inactive or inconclusive;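 note: cells exposed to compound for 40 h at 37 °C; plate controls were DMSO alone for no effect and tamoxifen control for full effect; nearly all actives have a fitted effect of over 45% in size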); details: N2a mouse neuroblastoma cell viability; activity change, negative = cytotoxicity: at 92.2 µM (top of the series)
In short: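 In this qHTS cytotoxicity screen, ATP-dependent luciferase luminescence reports viable N2a cells after a 40 hr compound exposure in complete culture medium. Potencies are AC50 values from standard Hill equation fits.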

[9] = Cell Viability - NIH 3T3 (AID 541; active = well fitted curve in the direction sought with a large enough effect; an effect the other way counts as inactive or inconclusive;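 note: plate controls were DMSO alone for no effect and tamoxifen positive control for full effect; nearly all actives have a fitted effect of over 25% in size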); details: NIH 3T3 cell viability, qHTS; activity change, negative = cytotoxicity: at 92.2 µM (top of the series)
In short: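 In this cytotoxicity screen, acute toxicity is scored as an ATP drop measured by CellTiter-Glo in NIH 3T3 fibroblasts following a 40 hr, 37 °C incubation with compound.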

[10] = Cell Viability - HUV-EC-C (AID 542; active = well fitted curve in the direction sought with a large enough effect; an effect the other way counts as inactive or inconclusive; note: % is set by controls: 0 for no effect and ±100 for the full control effect; nearly all actives have a fitted effect of over 35% in size); details: HUV-EC-C endothelial cell viability, qHTS; series mostly up to 92.2 µM
In short: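 Concentration-dependent ATP loss in HUV-EC-C cells is the measure. Exposure lasts 40 hr at 37 °C; luminescence follows CellTiter-Glo addition, and Hill fits give AC50.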

CCCOCC(C)O (stereo not given)
inactive: Potency [1] > 92 µM | Potency [2] > 92 µM | Potency [3] > 92 µM | Potency [4] > 92 µM | Potency [5] > 92 µM | Potency [6] > 92 µM | outcome [7] | activity change, negative = cytotoxicity [8] -5.54% | Potency [9] | Potency [10]

Cc1cccc2ccccc12
inactive: Potency [1] > 92 µM | Potency [2] > 92 µM | Potency [3] > 92 µM | Potency [4] > 92 µM | Potency [5] > 92 µM | Potency [6] > 92 µM | outcome [7] | activity change, negative = cytotoxicity [8] -4.08% | Potency [9] | Potency [10]

CC(=O)OCc1ccco1
inactive: Potency [1] > 92 µM | Potency [2] > 92 µM | Potency [3] > 92 µM | Potency [4] > 92 µM | Potency [5] > 92 µM | Potency [6] > 92 µM | outcome [7] | activity change, negative = cytotoxicity [8] -7.42% | Potency [9] | Potency [10]

C/C=C1\CC2C=CC1C2 (stereo not given)
inactive: Potency [1] > 92 µM | Potency [2] > 92 µM | Potency [3] > 92 µM | Potency [4] > 92 µM | Potency [5] > 92 µM | Potency [6] > 92 µM | outcome [7] | activity change, negative = cytotoxicity [8] 4.82% | Potency [9] | Potency [10]

Cc1ccc([N+](=O)[O-])c(N)c1
inactive: Potency [1] > 92 µM | Potency [2] > 92 µM | Potency [3] > 92 µM | Potency [4] > 92 µM | Potency [5] > 92 µM | Potency [6] > 92 µM | outcome [7] | activity change, negative = cytotoxicity [8] -4.55% | Potency [9] | Potency [10]

CC(C)N(C)C
inactive: Potency [1] > 92 µM | Potency [2] > 92 µM | Potency [3] > 92 µM | Potency [4] > 92 µM | Potency [5] > 92 µM | Potency [6] > 92 µM | outcome [7] | activity change, negative = cytotoxicity [8] -3.04% | Potency [9] | Potency [10]

c1ccsc1
inactive: Potency [1] > 92 µM | Potency [2] > 92 µM | Potency [3] > 92 µM | Potency [4] > 92 µM | Potency [5] > 92 µM | Potency [6] > 92 µM | outcome [7] | activity change, negative = cytotoxicity [8] -9.01% | Potency [9] | Potency [10]

CC(=O)CC(C)C
inactive: Potency [1] > 92 µM | Potency [2] > 92 µM | Potency [3] > 92 µM | Potency [4] > 92 µM | Potency [5] > 92 µM | Potency [6] > 92 µM | outcome [7] | activity change, negative = cytotoxicity [8] -14.8% | Potency [9] | Potency [10]

O=[N+]([O-])c1c(Cl)cc(Cl)cc1Cl
inactive: Potency [1] > 92 µM | Potency [2] > 92 µM | Potency [3] > 92 µM | Potency [4] > 92 µM | Potency [5] > 92 µM | Potency [6] > 92 µM | outcome [7] | activity change, negative = cytotoxicity [8] 3.57% | Potency [9] | Potency [10]

CCN(Cc1ccccc1)c1ccccc1
inactive: Potency [1] > 92 µM | Potency [2] > 92 µM | Potency [3] > 92 µM | Potency [4] > 92 µM | Potency [5] > 92 µM | Potency [6] > 92 µM | outcome [7] | activity change, negative = cytotoxicity [8] 15.1% | Potency [9] | Potency [10]

c1ccc2c(c1)Oc1ccccc1S2
inactive: Potency [1] > 92 µM | Potency [2] > 92 µM | Potency [3] > 92 µM | Potency [4] > 92 µM | Potency [5] > 92 µM | Potency [6] > 92 µM | outcome [7] | activity change, negative = cytotoxicity [8] -9.06% | Potency [9] | Potency [10]

O=C1CCCCC1
inactive: Potency [1] > 92 µM | Potency [2] > 92 µM | Potency [3] > 92 µM | Potency [4] > 92 µM | Potency [5] > 92 µM | Potency [6] > 92 µM | outcome [7] | activity change, negative = cytotoxicity [8] -6.92% | Potency [9] | Potency [10]

Cc1nc2ccc(Cl)cc2[nH]1
inactive: Potency [1] > 92 µM | Potency [2] > 92 µM | Potency [3] > 92 µM | Potency [4] > 92 µM | Potency [5] > 92 µM | Potency [6] > 92 µM | outcome [7] | activity change, negative = cytotoxicity [8] -5.91% | Potency [9] | Potency [10]

Nc1nc(-c2ccccc2)cs1
inactive: Potency [1] > 92 µM | Potency [2] > 92 µM | Potency [3] > 92 µM | Potency [4] > 92 µM | Potency [5] > 92 µM | Potency [6] > 92 µM | outcome [7] | activity change, negative = cytotoxicity [8] -4.72% | Potency [9] | Potency [10]

CC(=O)c1ccccn1
inactive: Potency [1] > 92 µM | Potency [2] > 92 µM | Potency [3] > 92 µM | Potency [4] > 92 µM | Potency [5] > 92 µM | Potency [6] > 92 µM | outcome [7] | activity change, negative = cytotoxicity [8] -1.85% | Potency [9] | Potency [10]

O=[N+]([O-])c1cccc(C(F)(F)F)c1
inactive: Potency [1] > 92 µM | Potency [2] > 92 µM | Potency [3] > 92 µM | Potency [4] > 92 µM | Potency [5] > 92 µM | Potency [6] > 92 µM | outcome [7] | activity change, negative = cytotoxicity [8] 4.54% | Potency [9] | Potency [10]

COC(=O)CCCC(=O)OC
inactive: Potency [1] > 92 µM | Potency [2] > 92 µM | Potency [3] > 92 µM | Potency [4] > 92 µM | Potency [5] > 92 µM | Potency [6] > 92 µM | outcome [7] | activity change, negative = cytotoxicity [8] 3.33% | Potency [9] | Potency [10]

Cc1cscn1
inactive: Potency [1] > 92 µM | Potency [2] > 92 µM | Potency [3] > 92 µM | Potency [4] > 92 µM | Potency [5] > 92 µM | Potency [6] > 92 µM | outcome [7] | activity change, negative = cytotoxicity [8] 6.1% | Potency [9] | Potency [10]

CNC(=O)c1ccccc1
inactive: Potency [1] > 92 µM | Potency [2] > 92 µM | Potency [3] > 92 µM | Potency [4] > 92 µM | Potency [5] > 92 µM | Potency [6] > 92 µM | outcome [7] | activity change, negative = cytotoxicity [8] -4.58% | Potency [9] | Potency [10]

Cc1ccc2nc(-c3ccc(N)cc3)sc2c1S(=O)(=O)O
inactive: Potency [1] > 92 µM | Potency [2] > 92 µM | Potency [3] > 92 µM | Potency [4] > 92 µM | Potency [5] > 92 µM | Potency [6] > 92 µM | outcome [7] | activity change, negative = cytotoxicity [8] 3.3% | Potency [9] | Potency [10]

Cc1cc(C)cc(O)c1
inactive: Potency [1] > 92 µM | Potency [2] > 92 µM | Potency [3] > 92 µM | Potency [4] > 92 µM | Potency [5] > 92 µM | Potency [6] > 92 µM | outcome [7] | activity change, negative = cytotoxicity [8] -1.73% | Potency [9] | Potency [10]

CC(C)(C)OC=O
inactive: Potency [1] > 92 µM | Potency [2] > 92 µM | Potency [3] > 92 µM | Potency [4] > 92 µM | Potency [5] > 92 µM | Potency [6] > 92 µM | outcome [7] | activity change, negative = cytotoxicity [8] -8.52% | Potency [9] | Potency [10]

Cc1ccc(Cl)cc1N
inactive: Potency [1] > 92 µM | Potency [2] > 92 µM | Potency [3] > 92 µM | Potency [4] > 92 µM | Potency [5] > 92 µM | Potency [6] 47.5 µM | outcome [7] | activity change, negative = cytotoxicity [8] -10.6% | Potency [9] | Potency [10]

CCNS(=O)(=O)c1ccc(C)cc1
inactive: Potency [1] > 92 µM | Potency [2] > 92 µM | Potency [3] > 92 µM | Potency [4] > 92 µM | Potency [5] > 92 µM | Potency [6] > 92 µM | outcome [7] | activity change, negative = cytotoxicity [8] -13.9% | Potency [9] | Potency [10]

CC(=O)Nc1ccccc1C
inactive: Potency [1] > 92 µM | Potency [2] > 92 µM | Potency [3] > 92 µM | Potency [4] > 92 µM | Potency [5] > 92 µM | Potency [6] > 92 µM | outcome [7] | activity change, negative = cytotoxicity [8] 2.99% | Potency [9] | Potency [10]

O=C(O)c1ccccc1[N+](=O)[O-]
inactive: Potency [1] > 92 µM | Potency [2] > 92 µM | Potency [3] > 92 µM | Potency [4] > 92 µM | Potency [5] > 92 µM | Potency [6] > 92 µM | outcome [7] | activity change, negative = cytotoxicity [8] 4.07% | Potency [9] | Potency [10]
